High-throughput results as filed in PubChem BioAssay.
Most compounds without a hit are left out; they make up all but 15% or so of the library.
DT40 TDP1 CPT: growth inhibition of DT40 Tdp1-/-;hTDP1 cells with camptothecin (screen for TDP1 inhibitors). chicken DT40 Tdp1-/-;hTDP1 cells + 20 nM CPT, ATP luminescence, 48 h. hit rate 12% among 420,000. Potency, µM (doses to about 46.2 µM), without a hit: at the top dose activity change, negative = growth inhibition, actives largely listed as inhibitors; note: nearly all actives have a fitted effect of over 55% in size
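Chicken DT40 Tdp1-/- cells stably complemented with human TDP1 were seeded at 400 cells/well in medium containing 20 nM camptothecin, exposed to pin-transferred compounds, and grown at 37 °C for at least 48 hr. Viability was read as ATP luminescence.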
ALOX12 inh: inhibitors of human 12S-lipoxygenase ALOX12. Potency, µM (top dose mostly 108 µM), inactives show top-dose activity change, negative = inhibition, actives largely listed as inhibitors. AID 1671190. hit rate 1.1% among 580,000. purified 12hLO, xylenol orange hydroperoxide absorbance
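Hydroperoxide product was detected by ferrous iron/xylenol orange as the 573 to 405 nm absorbance ratio. Arachidonic acid at 40 uM (final) was turned over for 30 min at room temperature by 150 nM human 12hLO, pH 7.0 Hepes buffer, after 15 min compound preincubation.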
RORgamma inh: blocks mouse ROR gamma transcriptional activity | P51450 | Drosophila S2 Gal4-RORgamma UAS-luciferase reporter, 20 h | Potency, µM (top dose mostly 53.6 µM), for the others: top-dose activity change, negative = inhibition, most hits filed as inhibitors | hit rate 5.4% among 310,000 | AID 2551; note: nearly all actives have a fitted effect of over 60% in size
Target sequence (P51450 whole entry, looked up, the tested form may be a part): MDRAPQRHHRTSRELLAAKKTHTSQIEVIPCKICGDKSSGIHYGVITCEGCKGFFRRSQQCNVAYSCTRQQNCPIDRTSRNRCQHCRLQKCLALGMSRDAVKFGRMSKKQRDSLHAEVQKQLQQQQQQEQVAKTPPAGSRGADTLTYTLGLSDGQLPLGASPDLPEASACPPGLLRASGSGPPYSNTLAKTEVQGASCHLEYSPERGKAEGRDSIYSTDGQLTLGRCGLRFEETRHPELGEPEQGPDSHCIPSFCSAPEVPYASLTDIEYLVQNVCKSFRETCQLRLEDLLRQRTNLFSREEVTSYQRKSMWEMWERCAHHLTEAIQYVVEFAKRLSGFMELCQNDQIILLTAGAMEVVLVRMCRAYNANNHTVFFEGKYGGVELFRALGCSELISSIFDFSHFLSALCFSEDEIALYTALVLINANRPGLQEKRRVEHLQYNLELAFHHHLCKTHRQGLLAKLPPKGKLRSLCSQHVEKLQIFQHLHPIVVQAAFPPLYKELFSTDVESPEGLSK
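Stably transfected Drosophila Schneider cells are the test system, with ROR gamma fused to Gal4 and luciferase under UAS control; luminescence is read after 20 hr of 700 uM copper sulfate induction at ambient temperature.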
ELG1 repair inh: inhibitors of ELG1-dependent DNA repair in HEK293T cells. HEK293T ELG1-luciferase reporter, luminescence, 16 h; DNA damage induced by 5-fluorouridine. hit rate 2.3% among 330,000. Potency, µM (titrated, usually from 46.1 µM), inactives show top-dose activity change, negative = inhibition, hits mostly inhibitors; note: nearly all actives have a fitted effect of over 55% in size
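DMSO vehicle served as the neutral condition. Each well held 2,000 cells given 5-fluorouridine plus compound; after 16 hr at 37 °C/5% CO2, ONE-Glo was added and luciferase measured 30 min later.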
Gal4-VP16 FLuc: counter-screen for ROR gamma inhibitors: Gal4-VP16 reporter; Drosophila S2 Gal4-VP16 UAS-luciferase, luminescence, 20 h; Potency, µM (titrated, usually from 53.6 µM), inactives show top-dose activity, negative = inhibition, usual class: inhibitors; hit rate 3.5% among 310,000; AID 2546;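 note: Gal4-VP16 expression switched on by copper sulfate through the metallothionein promoter; nearly all actives have a fitted effect of over 50% in size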
TDP1 cell noCPT: qHTS for Inhibitors of human tyrosyl-DNA phosphodiesterase 1 (TDP1): qHTS in cells in absence of CPT; DT40 Tdp1-/- hTDP1 cells, no CPT, ATP luminescence, 48 h; hit rate 15% among 420,000; Potency, µM (doses to about 46.2 µM), inactives show at the highest dose activity change, negative = growth inhibition, actives largely listed as inhibitors; note: nearly all actives have a fitted effect of over 55% in size
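Chicken DT40 Tdp1-/- cells complemented with human TDP1, screened without camptothecin (DMSO vehicle only), 400 cells/well. Compounds pin-transferred, cells incubated at 37 °C for at least 48 hr. Growth read as ATP-dependent luminescence (CellTiter-Glo, 30 min at RT).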
* marks the source's active call; other numbers are inactive results; ? = inconclusive; . = no result shown; ! = not active in a repeat; [ ] = dose if it differs, or a comment. Calls come from the whole dose curve; as a rule, active = well fitted curve in the direction sought with a large enough effect; inconclusive = small, poorly fitted or top-dose-only effect, or another doubt; inactive = no such curve, though single readings can be large; an effect the other way counts as inactive or inconclusive. % is set by controls: 0 for no effect and ±100 for the full control effect; potency is the fitted concentration of half-maximal effect.

SMILES	DT40 TDP1 CPT	ALOX12 inh	RORgamma inh	ELG1 repair inh	Gal4-VP16 FLuc	TDP1 cell noCPT
CC(C)(C)c1n[nH]c(=S)n(N)c1=O	-3%	0%	-31%	-8%	-4%	-1%
O=C(C1CC(=O)N(c2n[nH]c3ccccc23)C1)N1CCN(CCc2ccncc2)CC1 (configuration not stated)	.	23%	.	.	.	.
Cc1ccc(Nc2nc3ccccc3c3nncn23)cc1C	8.2µM*	-1%	.	.	.	16µM*
COc1ccc2[nH]c(C(=O)N/N=C/c3ccc(O)cc3O)cc2c1	4.6µM*	94%	?	?	-9%	3.7µM*
Cc1cc(NC(=O)c2cn(C3CCCCC3)c(=O)c3c2c2ccccc2n3C)no1	?	-15%	-40%	?	4%	23µM*
Cc1cc(C)cc(NC(=S)NCCc2ccc(Cl)cc2)c1	.	-4%	.	.	.	.
Cc1ccc(O)c(C(=O)c2cc(C#N)c(=O)n(C(C)c3ccccc3)c2)c1 (configuration not stated)	?	3%	-25%	?	?	15µM*
COc1ccc(/C=N/NC(=O)c2nc(-c3ccccc3)n(-c3ccccc3)n2)cc1	10%	-6%	-4%	-24%	3%	3%
CCOc1ccc(N/C=C/C(=O)c2ccccc2)c([N+](=O)[O-])c1	?	10%	7.1µM*	?	7.1µM*	?
Cc1sc2ncnc(N/N=C/c3cccc(O)c3)c2c1C	2%	-7%	?	?	?	-22%
CC(=O)c1ccc(NC(=O)Nc2sc3nc4n(c(=O)c3c2C)CCC(C)CC4)cc1 (configuration not stated)	5.8µM*	-46%	.	.	.	8.2µM*
CCCC1c2nccn2CCCN1C(=O)c1cc(C)no1 (configuration not stated)	.	34%	.	.	.	.
NC(=S)N=Nc1c(O)n(CCCl)c2ccccc12	13µM*	8%	1µM*	-2%	3.2µM*	2.6µM*
C=C(C)C1CC=C(C)/C(=N/NC(=O)Nc2ccccc2)C1 (configuration not stated)	.	5%	.	.	.	.
CC(=O)N1CCCc2cc(S(=O)(=O)N(Cc3ccccc3)C(C)C)ccc21	15µM*	-5%	.	.	.	16µM*
N#CC(C#N)=C(N)/C(C#N)=C/c1cc(O)c(O)c(O)c1	?	5µM*!	.	1%	.	?
N#CCCNS(=O)(=O)c1ccc(C(=O)OCC2CCCCC2)cc1	7%	?	-24%	0%	-23%	-6%
CO[C@H]1C=CO[C@@]2(C)Oc3c(C)c(O)c4c(O)c(c(/C=N/N5CCN(C6CCCC6)CC5)c(O)c4c3C2=O)NC(=O)/C(C)=C\C=C[C@H](C)[C@H](O)[C@@H](C)[C@@H](O)[C@@H](C)[C@H](OC(C)=O)[C@@H]1C	4.7µM*	.	.	.	.	2.7µM*
Cc1nc(NC(=O)/C=C/c2ccccc2)sc1C(=O)Nc1ccc(Cl)cc1	?	-4%	-38%	-17%	?	?
CN(C)c1nc(-c2ccncc2)nc2c1CCN(C(=O)c1[nH]ncc1Cl)C2	.	33%	.	.	.	.
O=C(NC(=S)Nc1ccccc1N1CCCC1)c1ccccc1[N+](=O)[O-]	-17%	-14%	2.8µM*	3%	4µM*	-5%
CC(C)c1ccc(/C=N/n2c(COc3ccccc3)n[nH]c2=S)cc1	?	?	?	3%	10µM*	?
COc1ccc(-c2cnc3c(NC(C)=O)cc(-c4cccc(C(=O)NCCN(C)C)c4)cn23)cc1OC	?	7%	.	.	.	12µM*
